Laboratory results taken from PubChem BioAssay AID1159580 (chemical genetic matrix, 2015).
Where “and” joins values, the source holds several entries; their conditions need not be identical. Equal entries are not always repeated. The whole screen tested about 5,500 compounds, of which about 2,000 (36%) were called active. About 18% were inconclusive and are not listed. Cut-off read from the data, not from the text of the source: active = normalized growth mostly below about 0.91 (no sharp cut-off); inconclusive = no clear call, values can overlap the other calls; inactive = mostly above about 0.92. The list shows a part of the results.

Test: chemical genetic growth profiling, strain panel (AID 1159580);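 note: tested at 20 µM; growth read once vehicle control cultures reached saturation at 30 °C; 1 = growth at the plate median or of vehicle wells; lower values mean less growth of the strain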
Details: S. cerevisiae deletion strains, growth OD

Measured: normalized growth

Nc1ncn([C@@H]2O[C@H](CO)[C@@H](O)[C@H]2O)c(=O)n1
inactive: locus YAL021C, strain ccr4, active compounds read low 1.01 | locus YAL026C, strain drs2, active compounds read low 0.998 | locus YAL030W, strain snc1, active compounds read low 0.996 | locus YBL061C, strain skt5, active compounds read low 0.987 | locus YBR009C, strain hhf1, active compounds read low 0.992 | locus YBR021W, strain FUR4, active compounds read low 0.999 | locus YBR023C, strain chs3, active compounds read low 1 | locus YBR171W, strain sec66, active compounds read low 0.962 | locus YBR229C, strain ROT2, active compounds read low 1.01 | locus YBR231C, strain swc5, active compounds read low 0.973 | locus YBR279W, strain paf1, active compounds read low 0.995 | locus YCL011C, strain gbp2, active compounds read low 1.01 | locus YCL016C, strain dcc1, active compounds read low 0.987 | locus YCL029C, strain bik1, active compounds read low 1 | locus YCL061C, strain MRC1, active compounds read low 0.989 | locus YCL069W, strain vba3, active compounds read low 0.979 | locus YCR088W, strain abp1, active compounds read low 0.996 | locus YDL005C, strain med2, active compounds read low 0.972 | locus YDL035C, strain GPR1, active compounds read low 1.02 | locus YDL040C, strain nat1, active compounds read low 0.981 | locus YDL074C, strain BRE1, active compounds read low 1.03 | locus YDL101C, strain DUN1, active compounds read low 1.01 | locus YDL134C, strain PPH21, active compounds read low 1.01 | locus YDL185W, strain tfp1, active compounds read low 0.99 | locus YDL192W, strain arf1, active compounds read low 0.994 | locus YDR001C, strain nth1, active compounds read low 0.984 | locus YDR069C, strain doa4, active compounds read low 0.976 | locus YDR101C, strain arx1, active compounds read low 0.996 | locus YDR137W, strain rgp1, active compounds read low 1 | locus YDR159W, strain sac3, active compounds read low 1 | locus YDR162C, strain NBP2, active compounds read low 1.01 | locus YDR195W, strain ref2 0.91 | locus YDR297W, strain sur2, active compounds read low 0.993 | locus YDR318W, strain mcm21, active compounds read low 0.999 | locus YDR334W, strain swr1, active compounds read low 0.989 | locus YDR335W, strain msn5, active compounds read low 0.98 | locus YDR388W, active compounds read low 0.997 | locus YDR392W, strain spt3, active compounds read low 1.02 | locus YDR502C, strain sam2, active compounds read low 1.01 | locus YEL003W, strain gim4, active compounds read low 0.982 | locus YEL037C, strain rad23, active compounds read low 0.992 | locus YEL061C, strain CIN8 (second series), active compounds read low 0.986 | locus YEL061C, strain CIN8, active compounds read low 1.01 | locus YER015W, strain faa2, active compounds read low 0.99 | locus YER016W, strain bim1, active compounds read low 1.01 | locus YER110C, active compounds read low 1.01 | locus YER111C, strain swi4, active compounds read low 0.959 | locus YER155C, strain BEM2 (second series), active compounds read low 0.978 | locus YER155C, strain BEM2, active compounds read low 1.01 | locus YER167W, strain BCK2, active compounds read low 0.996 | locus YFR010W, strain ubp6, active compounds read low 0.983 | locus YGL078C, strain dbp3, active compounds read low 0.992 | locus YGL086W, strain mad1, active compounds read low 1 | locus YGL167C, strain pmr1, active compounds read low 0.987 | locus YGL173C, strain kem1, active compounds read low 0.971 | locus YGL227W, strain vid30, active compounds read low 0.983 | locus YGL240W, strain doc1, active compounds read low 0.951 | locus YGL248W, strain PDE1, active compounds read low 1.02 | locus YGL253W, strain hxk2, active compounds read low 0.989 | locus YGR078C, strain PAC10, active compounds read low 1.03 | locus YGR135W, strain pre9, active compounds read low 0.99 | locus YGR229C, strain SMI1, active compounds read low 1.02 | locus YGR252W, strain gcn5, active compounds read low 0.962 | locus YHR013C, strain ard1, active compounds read low 0.979 | locus YHR027C, strain rpn1, active compounds read low 0.994 | locus YHR030C, strain SLT2, active compounds read low 1.01 and 0.98 | locus YHR079C, strain IRE1 (second series), active compounds read low 0.989 | locus YHR079C, strain IRE1, active compounds read low 0.997 | locus YHR094C, strain hxt1, active compounds read low 0.987 | locus YHR129C, strain ARP1, active compounds read low 1.01 | locus YHR142W, strain chs7, active compounds read low 0.974 | locus YHR200W, strain rpn10, active compounds read low 0.993 | locus YIL066C, strain RNR3, active compounds read low 1.02 | locus YIL073C, strain SPO22, active compounds read low 0.973 | locus YIL125W, strain kgd1, active compounds read low 0.997 | locus YIR030C, strain dcg1, active compounds read low 1 | locus YJL092W, strain hpr5, active compounds read low 0.984 | locus YJL095W, strain BCK1 (second series), active compounds read low 0.972 | locus YJL095W, strain BCK1, active compounds read low 1.03 and 0.98 | locus YJL115W, strain asf1, active compounds read low 0.97 | locus YJL129C, strain trk1, active compounds read low 0.966 | locus YJL134W, strain LCB3, active compounds read low 1 | locus YJL154C, strain vps35, active compounds read low 0.981 | locus YJL164C, strain tpk1, active compounds read low 0.996 | locus YJL166W, strain qcr8, active compounds read low 0.973 | locus YJL168C, strain set2, active compounds read low 0.995 | locus YJL187C, strain SWE1 (second series), active compounds read low 1.03 | locus YJL187C, strain SWE1, active compounds read low 0.983 | locus YJR043C, strain POL32, active compounds read low 1.01
